Results filed as inconclusive are left out. A call without a number means that no potency is given here. Some structures have more than one record in an assay (separate samples or runs), and their calls can disagree. Calls of active or inactive are those of the source. Unless noted, the call rests on the fitted dose curve.
Legend:
[1] = qHTS assay to identify small molecule antagonists of the sonic hedgehog signaling (Shh) pathway (AID 1259369); further: nearly all actives have a fitted effect of over 45% in size
Summary of the method: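 Cells are plated and held 4hr at 37 C, compounds (DMSO) are pinned in, conditioned medium is added to stimulate the pathway, and after 24hr luciferase reagent is added for 30min before luminescence is read.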

[2] = qHTS assay to identify small molecule agonists of the androgen receptor (AR) signaling pathway in the presence of an antagonist - cell viability counter screen (AID 1259379; active means well fitted curve in the direction sought with a large enough effect in the repeat runs; an effect the other way counts as inactive or inconclusive;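 further: MDA-kb2 human breast cancer cells carrying an MMTV luciferase reporter; series mostly up to about 92 µM; nearly all actives have a fitted effect of over 25% in size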)
Summary of the method: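 Cytotoxicity is assessed by CellTiter-Fluor in MDA-kb2 cells carrying an MMTV-driven luciferase reporter. Cells receive 3.0uM nilutamide plus compounds at 15 concentrations and incubate 16 hr at 37C without CO2 before fluorescence reading.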

[3] = qHTS assay to identify small molecule agonists of the estrogen receptor beta (ER-beta) signaling pathway - cell viability counter screen (AID 1259380; active means well fitted curve in the direction sought with a large enough effect in the repeat runs; an effect the other way counts as inactive or inconclusive; further: nearly all actives have a fitted effect of over 30% in size)
Summary of the method: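 Cytotoxicity is measured in parallel with the reporter screen: after 16 hr compound exposure at 37C and a 2 hr LiveBLAzer step, CellTiter-Glo is added to the same ER-beta-UAS-bla HEK293T wells and luminescence read after 30 min.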

[4] = biological target: Androgen receptor (Homo sapiens) (UniProt P10275); assay: qHTS assay to identify small molecule agonists of the androgen receptor (AR) signaling pathway in the presence of an antagonist (AID 1259381); further: nearly all actives have a fitted effect of over 15% in size
Chain of Androgen receptor (Homo sapiens) (P10275 whole entry, looked up): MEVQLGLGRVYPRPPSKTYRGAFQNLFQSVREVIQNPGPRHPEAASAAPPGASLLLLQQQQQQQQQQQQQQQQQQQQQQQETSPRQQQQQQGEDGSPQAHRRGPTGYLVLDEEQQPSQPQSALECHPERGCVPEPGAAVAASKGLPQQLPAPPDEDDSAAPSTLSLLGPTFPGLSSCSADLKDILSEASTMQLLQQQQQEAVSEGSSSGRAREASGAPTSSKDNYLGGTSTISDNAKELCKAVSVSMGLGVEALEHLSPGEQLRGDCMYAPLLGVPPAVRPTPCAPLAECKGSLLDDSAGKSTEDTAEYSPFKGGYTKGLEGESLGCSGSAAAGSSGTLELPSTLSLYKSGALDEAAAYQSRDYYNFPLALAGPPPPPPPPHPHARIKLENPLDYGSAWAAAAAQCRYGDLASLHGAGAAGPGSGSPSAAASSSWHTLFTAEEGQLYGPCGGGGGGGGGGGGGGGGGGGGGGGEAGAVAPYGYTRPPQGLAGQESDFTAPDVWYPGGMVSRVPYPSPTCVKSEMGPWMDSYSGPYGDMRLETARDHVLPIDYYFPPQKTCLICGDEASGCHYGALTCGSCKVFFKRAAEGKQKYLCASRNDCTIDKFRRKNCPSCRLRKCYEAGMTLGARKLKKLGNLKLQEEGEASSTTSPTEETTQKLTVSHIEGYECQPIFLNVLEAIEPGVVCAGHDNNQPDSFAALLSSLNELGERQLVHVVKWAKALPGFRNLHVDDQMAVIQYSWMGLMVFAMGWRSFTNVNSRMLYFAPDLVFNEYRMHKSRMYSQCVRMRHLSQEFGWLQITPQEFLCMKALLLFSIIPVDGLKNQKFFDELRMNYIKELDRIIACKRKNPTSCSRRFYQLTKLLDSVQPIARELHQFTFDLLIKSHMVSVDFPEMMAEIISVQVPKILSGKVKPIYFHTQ
Summary of the method: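 Agonist-mode confirmation screen: human MDA-kb2 cells stably expressing luciferase under an MMTV promoter bearing AR and GR response elements, co-treated with 3.0uM nilutamide (final). Luminescence measured after 16hr compound incubation.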

[5] = qHTS assay to identify small molecule antagonists of the estrogen receptor beta (ER-beta) signaling pathway - cell viability counter screen (AID 1259382; active means well fitted curve in the direction sought with a large enough effect in the repeat runs; an effect the other way counts as inactive or inconclusive; further: series mostly up to about 92 µM; nearly all actives have a fitted effect of over 55% in size)
Summary of the method: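 Cytotoxicity counter screen multiplexed with the beta-lactamase antagonist assay: GripTite HEK293T ER-beta-bla cells were treated 16 hr with test chemicals in the presence of 1nM 17-beta-estradiol, and viability was measured by CellTiter-Glo.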

[6] = qHTS assay to identify small molecule agonists or antagonists of the thyroid stimulating hormone receptor (TSHR) signaling pathway - wild type cell line counter screen (AID 1259384)
Summary of the method: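 Wild-type HEK293 cells were plated 18 h at 37 C/5% CO2, pin-dosed with compound plus Ro20-1724 medium, held 30 min at room temperature, then given cAMP-d2 and anti-cAMP-cryptate; fluorescence was read after 1 h. Fifteen concentrations, triplicate.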

[7] = biological target: Thyrotropin receptor (Homo sapiens) (UniProt P16473); assay: qHTS assay to identify small molecule antagonists of the thyroid stimulating hormone receptor (TSHR) signaling pathway (AID 1259385); further: nearly all actives have a fitted effect of over 20% in size
Chain of Thyrotropin receptor (Homo sapiens) (P16473 whole entry, looked up): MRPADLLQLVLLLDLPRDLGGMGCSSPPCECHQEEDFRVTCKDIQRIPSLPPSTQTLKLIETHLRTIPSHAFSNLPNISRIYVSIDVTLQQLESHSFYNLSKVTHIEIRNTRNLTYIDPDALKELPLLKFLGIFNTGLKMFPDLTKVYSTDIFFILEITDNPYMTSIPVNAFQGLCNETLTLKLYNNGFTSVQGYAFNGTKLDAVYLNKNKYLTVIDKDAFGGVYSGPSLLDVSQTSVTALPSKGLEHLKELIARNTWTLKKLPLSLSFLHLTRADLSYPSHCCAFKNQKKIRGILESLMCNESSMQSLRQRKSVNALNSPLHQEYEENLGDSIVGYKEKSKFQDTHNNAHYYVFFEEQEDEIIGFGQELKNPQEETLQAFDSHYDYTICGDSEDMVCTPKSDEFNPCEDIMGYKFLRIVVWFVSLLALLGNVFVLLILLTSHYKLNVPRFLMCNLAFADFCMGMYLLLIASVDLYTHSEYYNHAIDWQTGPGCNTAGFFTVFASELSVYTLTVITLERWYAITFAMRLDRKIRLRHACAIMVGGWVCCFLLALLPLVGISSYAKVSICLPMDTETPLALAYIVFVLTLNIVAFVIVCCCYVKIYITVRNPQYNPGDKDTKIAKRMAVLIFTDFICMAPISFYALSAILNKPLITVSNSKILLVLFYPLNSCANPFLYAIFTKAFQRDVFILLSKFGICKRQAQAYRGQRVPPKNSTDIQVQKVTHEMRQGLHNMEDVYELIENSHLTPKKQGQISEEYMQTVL
Summary of the method: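 TSHR-HEK293 cells were plated and held 18 h at 37C/5% CO2, then given compound plus Ro20-1724 and stimulated with TSH at 1.5 ng/mL final. After 30 min at room temperature, cAMP was detected with cAMP-d2/anti-cAMP-cryptate (1 h) by fluorescence.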

[8] = qHTS assay to identify small molecule agonists of the estrogen receptor alpha (ER-alpha) signaling pathway in the presence of an antagonist - cell viability counter screen (AID 1259386; active means well fitted curve in the direction sought with a large enough effect in the repeat runs; an effect the other way counts as inactive or inconclusive;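 further: series mostly up to about 92 µM; cells exposed to compounds for 22 h at 37 °C before the viability read; nearly all actives have a fitted effect of over 30% in size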)
Summary of the method: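 Cytotoxicity was measured in parallel with the ERE-luciferase agonist screen, in the same wells. The cells were VM7Luc4E2, which endogenously express ER-alpha, and treatment was with compounds plus 10.0nM ICI-182,780 for 22hr.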

[9] = biological target: Progesterone receptor (Homo sapiens) (UniProt P06401); assay: qHTS assay to identify small molecule agonists of the progesterone receptor (PR) signaling pathway (AID 1346784); further: nearly all actives have a fitted effect of over 30% in size
Chain of Progesterone receptor (Homo sapiens) (P06401 whole entry, looked up): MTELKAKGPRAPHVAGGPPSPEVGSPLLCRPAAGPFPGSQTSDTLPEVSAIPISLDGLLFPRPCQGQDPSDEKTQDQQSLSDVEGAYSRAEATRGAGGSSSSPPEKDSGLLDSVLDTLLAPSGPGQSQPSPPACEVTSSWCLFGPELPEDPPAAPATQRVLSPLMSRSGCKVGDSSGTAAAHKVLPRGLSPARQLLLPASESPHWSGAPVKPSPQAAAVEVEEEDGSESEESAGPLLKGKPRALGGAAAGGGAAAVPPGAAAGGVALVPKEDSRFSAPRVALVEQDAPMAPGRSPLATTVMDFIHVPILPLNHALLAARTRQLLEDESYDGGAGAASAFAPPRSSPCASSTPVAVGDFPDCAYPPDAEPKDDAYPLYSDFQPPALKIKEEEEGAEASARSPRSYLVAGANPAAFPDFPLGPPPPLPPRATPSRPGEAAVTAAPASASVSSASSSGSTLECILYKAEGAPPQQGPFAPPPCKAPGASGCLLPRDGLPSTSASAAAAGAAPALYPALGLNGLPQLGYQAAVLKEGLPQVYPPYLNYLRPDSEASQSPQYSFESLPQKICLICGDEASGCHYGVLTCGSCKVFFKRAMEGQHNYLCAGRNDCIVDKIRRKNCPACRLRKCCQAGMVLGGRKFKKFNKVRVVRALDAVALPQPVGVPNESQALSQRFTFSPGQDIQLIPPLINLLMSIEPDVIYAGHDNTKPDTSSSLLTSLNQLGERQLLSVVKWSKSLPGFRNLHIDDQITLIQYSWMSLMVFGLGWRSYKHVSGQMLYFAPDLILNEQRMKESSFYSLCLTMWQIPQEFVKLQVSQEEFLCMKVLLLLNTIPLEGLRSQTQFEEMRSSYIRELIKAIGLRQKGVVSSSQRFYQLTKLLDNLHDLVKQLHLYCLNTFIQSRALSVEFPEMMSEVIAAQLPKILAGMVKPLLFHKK
Summary of the method: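 Seed PR-UAS-bla HEK 293T cells (2% charcoal-stripped FBS), incubate 6 hr at 37C; add compounds in DMSO, 16 hr at 37C; add LiveBLAzer B/G substrate, 2 hr RT; read fluorescence intensity.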

[10] = qHTS assay to identify small molecule antagonists of the progesterone receptor (PR) signaling pathway - cell viability counter screen (AID 1346798; active means well fitted curve in the direction sought with a large enough effect in the repeat runs; an effect the other way counts as inactive or inconclusive; further: series mostly up to about 92 µM; nearly all actives have a fitted effect of over 50% in size)
Summary of the method: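 Measures cytotoxicity in parallel with the PR antagonist reporter read: HEK293T PR-UAS-bla cells get compound and R5020 for 16 hr, and remaining viable cells are quantified by CellTiter-Glo luminescence.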

[11] = qHTS assay to identify small molecule agonists of the progesterone receptor (PR) signaling pathway - cell viability counter screen (AID 1346799); further: nearly all actives have a fitted effect of over 45% in size
Summary of the method: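 Using the same plates as the PR reporter screen, HEK293T PR-UAS-bla cells received compounds for 16 hr at 37C and were then lysed with CellTiter-Glo; luminescence was read 30 min later at room temperature.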

[12] = qHTS assay to identify small molecule antagonists of the TGF-beta/Smad signaling pathway - cell viability counter screen (AID 1346824; active means well fitted curve in the direction sought with a large enough effect in the repeat runs; an effect the other way counts as inactive or inconclusive; further: nearly all actives have a fitted effect of over 50% in size)
Summary of the method: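 SBE-bla HEK 293T cells were plated overnight at 37 C, then given compounds in DMSO plus TGF-beta1 (added as 0.25 ng/mL solution) for 5 hr. After the bla read, CellTiter-Glo was added to the same wells and luminescence read after 30 min at room temperature.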

[13] = qHTS assay to identify small molecule agonists of the TGF-beta/Smad signaling pathway - cell viability counter screen (AID 1346829; active means well fitted curve in the direction sought with a large enough effect in the repeat runs; an effect the other way counts as inactive or inconclusive; further: top concentration of the series differs between compounds; nearly all actives have a fitted effect of over 45% in size)
Summary of the method: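 CellTiter-Glo luminescence readout; SBE-bla HEK 293T cells, overnight plating, compound 5 hr at 37 C/5% CO2, then bla substrate 2 hr RT, then CellTiter-Glo 30 min RT.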

[14] = qHTS assay to identify small molecule agonists of the TGF-beta/Smad signaling pathway (AID 1346859; active means well fitted activation curve with a large enough effect in the signal ratio in the repeat runs, not every such curve was filed as active; the % refers to the signal ratio; further: series mostly up to about 77 µM)
Summary of the method: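 Beta-lactamase reporter activity downstream of Smad binding elements was measured in stably transfected HEK 293T cells; compounds were incubated for 5 hr, substrate for 2 hr at room temperature.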

[15] = biological target: Thyrotropin-releasing hormone receptor (Homo sapiens) (UniProt P34981); assay: qHTS assay to identify small molecule antagonists of the thyrotropin-releasing hormone receptor (TRHR) signaling pathway (AID 1346877; active means well fitted inhibition curve with a large enough effect in the repeat runs, not every such curve was filed as active; further: series mostly up to about 51 µM)
Chain of Thyrotropin-releasing hormone receptor (Homo sapiens) (P34981 whole entry, looked up): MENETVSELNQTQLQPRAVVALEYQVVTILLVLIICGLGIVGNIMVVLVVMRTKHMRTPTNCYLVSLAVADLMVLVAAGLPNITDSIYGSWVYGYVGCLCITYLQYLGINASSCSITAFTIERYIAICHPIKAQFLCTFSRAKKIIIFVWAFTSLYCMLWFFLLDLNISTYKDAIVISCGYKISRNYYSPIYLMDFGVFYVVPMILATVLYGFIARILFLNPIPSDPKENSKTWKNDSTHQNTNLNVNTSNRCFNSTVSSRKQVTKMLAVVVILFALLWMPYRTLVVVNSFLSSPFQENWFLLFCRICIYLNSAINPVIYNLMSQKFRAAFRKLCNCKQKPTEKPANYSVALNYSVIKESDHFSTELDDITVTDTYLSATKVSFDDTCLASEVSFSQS
Summary of the method: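 Antagonism is measured as suppression of the calcium response to 1 nM TRH in TRHR-HEK293 cells that have been dye-loaded for 2 h at 37 °C after overnight plating. Each compound is tested at 15 concentrations in triplicate.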

[16] = biological target: Thyrotropin-releasing hormone receptor (Homo sapiens) (UniProt P34981); assay: qHTS assay to identify small molecule agonists of the thyrotropin-releasing hormone receptor (TRHR) signaling pathway (AID 1346891);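 further: HEK293 cells expressing TRHR with calcium dye readout; series mostly up to about 58 µM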
Summary of the method: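 Overnight-plated (18 h, 37 °C, 5% CO2) TRHR-Hek293 cells; 2 h calcium dye at 37 °C; compound in DMSO; 3-min kinetic fluorescence read.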

[17] = biological target: Estrogen receptor beta (Homo sapiens) (UniProt Q92731); assay: qHTS assay to identify small molecule antagonists of the estrogen receptor beta (ER-beta) signaling pathway (AID 1259378; active means well fitted inhibition curve with a large enough effect in the signal ratio in the repeat runs, not every such curve was filed as active; the % refers to the signal ratio)
Chain of Estrogen receptor beta (Homo sapiens) (Q92731 whole entry, looked up): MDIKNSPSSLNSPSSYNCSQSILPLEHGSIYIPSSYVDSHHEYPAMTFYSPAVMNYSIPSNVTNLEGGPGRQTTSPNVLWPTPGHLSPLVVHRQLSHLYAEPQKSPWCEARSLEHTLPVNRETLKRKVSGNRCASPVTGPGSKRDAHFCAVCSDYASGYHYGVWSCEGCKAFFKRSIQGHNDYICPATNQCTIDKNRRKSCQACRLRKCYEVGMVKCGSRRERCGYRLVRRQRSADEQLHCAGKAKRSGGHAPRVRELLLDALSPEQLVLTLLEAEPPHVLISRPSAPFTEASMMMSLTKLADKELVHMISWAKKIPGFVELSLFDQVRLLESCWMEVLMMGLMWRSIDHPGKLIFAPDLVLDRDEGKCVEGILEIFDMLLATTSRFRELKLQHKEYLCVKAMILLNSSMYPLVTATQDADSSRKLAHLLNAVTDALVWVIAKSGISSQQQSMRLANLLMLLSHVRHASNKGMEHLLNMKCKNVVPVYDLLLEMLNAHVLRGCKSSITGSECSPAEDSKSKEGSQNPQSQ
Summary of the method: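 ER-beta-UAS-bla HEK293T (GripTite) cells in 2% charcoal-stripped FBS medium were preincubated 6 hr at 37C, dosed with compound, then stimulated with 1 nM E2 (final) for 16 hr; beta-lactamase reporter read by B/G FRET fluorescence after 2 hr substrate loading.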

[18] = biological target: Estrogen receptor (Homo sapiens) (UniProt P03372); assay: qHTS assay to identify small molecule agonists of the estrogen receptor alpha (ER-alpha) signaling pathway in the presence of an antagonist (AID 1259383); further: nearly all actives have a fitted effect of over 15% in size; further: potency means the concentration at half of the fitted maximal effect; on activation: top concentration of the series differs between compounds
Chain of Estrogen receptor (Homo sapiens) (P03372 whole entry, looked up): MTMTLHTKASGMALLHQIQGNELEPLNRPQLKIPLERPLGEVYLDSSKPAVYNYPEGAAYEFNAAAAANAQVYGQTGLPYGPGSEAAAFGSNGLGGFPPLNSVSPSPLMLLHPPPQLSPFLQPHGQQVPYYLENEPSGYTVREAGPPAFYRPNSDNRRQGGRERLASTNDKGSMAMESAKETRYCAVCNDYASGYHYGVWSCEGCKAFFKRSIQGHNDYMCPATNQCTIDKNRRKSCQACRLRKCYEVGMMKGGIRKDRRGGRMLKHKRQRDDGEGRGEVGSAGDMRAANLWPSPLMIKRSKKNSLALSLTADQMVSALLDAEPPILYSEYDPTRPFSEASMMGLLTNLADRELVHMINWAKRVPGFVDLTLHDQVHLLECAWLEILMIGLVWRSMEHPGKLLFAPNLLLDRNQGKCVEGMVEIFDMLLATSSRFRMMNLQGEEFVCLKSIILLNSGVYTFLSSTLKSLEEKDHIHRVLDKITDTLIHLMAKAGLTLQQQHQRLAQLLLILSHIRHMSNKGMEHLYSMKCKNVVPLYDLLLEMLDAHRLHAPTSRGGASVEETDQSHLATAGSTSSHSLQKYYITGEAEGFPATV
Summary of the method: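 Agonist-mode confirmation in the presence of the ER antagonist ICI-182,780 at 10.0nM final. Breast-derived VM7Luc4E2 reporter cells were exposed to compounds for 22hr, and ERE-driven luciferase was quantified by luminescence.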

[19] = biological target: Progesterone receptor (Homo sapiens) (UniProt P06401); assay: qHTS assay to identify small molecule antagonists of the progesterone receptor (PR) signaling pathway (AID 1346795; active means well fitted inhibition curve with a large enough effect in the signal ratio in the repeat runs, not every such curve was filed as active; the % refers to the signal ratio)
Summary of the method: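 Screening used a GripTite HEK293T line with PR-responsive UAS-beta-lactamase. Cells were challenged with compound in the presence of 1 nM R5020 final for 16 hr at 37C; B/G FRET substrate, 2 hr room temperature, fluorescence.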

[20] = biological target: Estrogen receptor beta (Homo sapiens) (UniProt Q92731); assay: qHTS assay to identify small molecule agonists of the estrogen receptor beta (ER-beta) signaling pathway (AID 1259377; active means well fitted activation curve with a large enough effect in the signal ratio in the repeat runs, not every such curve was filed as active; the % refers to the signal ratio)
Summary of the method: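 Screening used GripTite ER-beta-UAS-bla cells held in 2% charcoal-stripped FBS medium. After overnight (16 hr) compound incubation at 37C, beta-lactamase activity was detected with a FRET substrate by fluorescence.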

| SMILES | Potency [1] | Potency [2] | Potency [3] | Potency [4] | outcome [5] | outcome [6] | outcome [7] | Potency [8] | Potency [9] | outcome [10] | outcome [11] | outcome [12] | outcome [13] | outcome [14] | outcome [15] | outcome [16] | Potency [17] | Potency [18] | Potency [19] | Potency [20] |
| --- | --- | --- | --- | --- | --- | --- | --- | --- | --- | --- | --- | --- | --- | --- | --- | --- | --- | --- | --- | --- |
| COc1cc(OC)c(C(=O)CCCN2CCCC2)c(OC)c1 | inactive | inactive | inactive | inactive | inactive | inactive | inactive | inactive | inactive | inactive | inactive | inactive | inactive | inactive | inactive | inactive |  |  |  |  |
| O=C1C(c2[nH]c3ccccc3c2O)=Nc2ccccc21 | inactive | inactive |  |  | inactive | inactive | inactive | inactive | inactive | inactive | inactive | inactive | inactive | inactive | inactive | inactive | inactive |  |  |  |
| CCOCC(=O)O | inactive | inactive | inactive |  | inactive | inactive | inactive | inactive | inactive | inactive | inactive | inactive | inactive | inactive |  |  |  | inactive |  |  |
| O=C(O)c1ccc(C(=O)O)c(C(=O)O)c1 | inactive | inactive | inactive | inactive | inactive | inactive | inactive | inactive | inactive | inactive | inactive | inactive | inactive | inactive | inactive | inactive |  | inactive | inactive |  |
| NCCCCCCN | inactive |  | inactive |  | inactive | inactive | inactive | inactive | inactive | inactive | inactive | inactive | inactive | inactive | inactive | inactive |  |  |  |  |
| CC(=O)OCc1ccccc1 | inactive |  |  | inactive | inactive | inactive | inactive | inactive | inactive | inactive | inactive | inactive | inactive | inactive | inactive | inactive |  | 139 nM (active) and inactive | inactive | inactive |
| CNC(=O)Oc1ccc2c(c1)[C@]1(C)CCN(C)[C@@H]1N2C | inactive |  | inactive |  | inactive | inactive | inactive | inactive | inactive | inactive | inactive | inactive | inactive | inactive | inactive | inactive |  | inactive | inactive |  |
| CSc1ccc(Cl)cc1 | inactive |  |  | inactive | inactive | inactive | inactive | inactive | inactive | inactive | inactive | inactive | inactive | inactive | inactive | inactive |  | inactive | inactive | inactive |

— PubChem BioAssay (Tox21)
